Source: PubChem BioAssay (NCATS)
Values joined by “and” are separate entries in the source; they are usually repeats but may differ in a detail not shown here. Equal entries are not always repeated. Inconclusive results are not listed. A call without a number means that no potency is given here. Active and inactive are the calls of the source. Unless noted, calls come from the whole dose curve; as a rule, active = well fitted curve in the direction sought with a large enough effect; inconclusive = small, poorly fitted or top-dose-only effect, or another doubt; inactive = no such curve, though single readings can be large; an effect the other way counts as inactive or inconclusive.

What was measured:
[1] = qHTS for small molecule inhibitors of Yes1 kinase: Counter Assay (AID 686950);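 note: no kinase present so only ADP-Glo detection of a fixed ADP amount is tested; luminescence from ADP-Glo reporting ADP in a fixed ATP and ADP mixture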
How it was run: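 Enzyme-free detection counter-screen: compounds preincubated 20 min in buffer, then 0.08 mM ATP plus 0.02 mM ADP added for 60 min at room temperature; ADP-Glo luminescence. Buffer 50 mM Tris pH 7.5, 10 mM MgCl2, 150 mM NaCl; normalized to ATP+ADP and ATP-only controls.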

[2] = qHTS Assay for Identifying Gametocytocidal Compounds (AID 743244); note: potency is the fitted concentration of half-maximal effect;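 for max response: actives lower the fluorescent signal which means gametocytes are killed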; details: P. falciparum 3D7 stage III-V gametocytes, alamarBlue, 72 h; max response: stronger effect = lower value
How it was run: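 3D7 gametocytes, stages III–V, 20,000/well; cpd 72 h, 37 °C/5% CO2; + alamarBlue 24 h; fluor. Ex 525/Em 598.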

[3] = qHTS profiling for inhibitors of Plasmodium falciparum (3D7) proliferation (AID 743322; call rule not given here;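 note: infected erythrocytes exposed to compound for 72 h before lysis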); details: P. falciparum 3D7 proliferation; at 28.7 µM (top of the series)
How it was run: (§1)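 Erythrocytes infected with P. falciparum (0.3% parasitemia, 2.5% hematocrit) incubated with compounds 72 h at 37 C, 5% CO2. Lysis with saponin/Triton buffer containing SYBR Green I, overnight at room temperature in the dark; DNA fluorescence (485/535 nm) normalised to 0.29 uM artemisinin and DMSO.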

[4] = qHTS profiling for inhibitors of Plasmodium falciparum (DD2) proliferation (AID 743323; call rule not given here); details: lower = more inhibition; at 28.7 µM (top of the series)
How it was run: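 P. falciparum Dd2-infected erythrocytes (0.3% parasitemia, 2.5% hematocrit) exposed 72 h at 37 C, 5% CO2. Lysis with SYBR Green, overnight at room temperature, fluorescence 485/535 nm; normalized to 0.29 uM artemisinin and DMSO.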

[5] = qHTS profiling for inhibitors of Plasmodium falciparum (HB3) proliferation (AID 743324); details: Plasmodium falciparum HB3 blood-stage proliferation; at 28.7 µM (top of the series)
How it was run: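 P. falciparum HB3 grown in erythrocytes (0.3% parasitemia, 2.5% hematocrit final) with compound for 72 h at 37 C, 5% CO2. Parasite DNA detected by SYBR Green after saponin/triton lysis overnight; normalized to 0.29 uM artemisinin and DMSO.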

[6] = qHTS profiling of the MIPE4 collection as inhibitors of Plasmodium falciparum (3D7) proliferation (AID 743344; call rule not given here); details: P. falciparum 3D7 in erythrocytes, SYBR Green DNA fluorescence, 72 h; at 28.5 µM (top of the series) unless noted
How it was run: as §1

[7] = qHTS profiling of the MIPE4 collection as inhibitors of Plasmodium falciparum (DD2) proliferation (AID 743345; call rule not given here); details: P. falciparum Dd2 in erythrocytes, SYBR Green DNA, 72 h; at 28.5 µM (top of the series) unless noted
How it was run: as §1

[8] = qHTS profiling of the MIPE4 collection as inhibitors of Plasmodium falciparum (DD2) proliferation (Rep 2) (AID 743346; call rule not given here); details: P. falciparum Dd2 in erythrocytes, SYBR Green DNA, 72 h; at 28.5 µM (top of the series) unless noted
How it was run: as §1

[9] = qHTS profiling of the MIPE4 collection as inhibitors of Plasmodium falciparum (HB3) proliferation (AID 743347; call rule not given here); details: P. falciparum HB3 in erythrocytes, SYBR Green DNA, 72 h; at 28.5 µM (top of the series) unless noted
How it was run: as §1

[10] = target: Arylsulfatase A (Homo sapiens) (UniProt P15289); test: qHTS screen for enhancers of Arylsulfatase A (ASA1): LOPAC Validation Assay (AID 720538)
Sequence of Arylsulfatase A (Homo sapiens) (P15289 whole entry, looked up): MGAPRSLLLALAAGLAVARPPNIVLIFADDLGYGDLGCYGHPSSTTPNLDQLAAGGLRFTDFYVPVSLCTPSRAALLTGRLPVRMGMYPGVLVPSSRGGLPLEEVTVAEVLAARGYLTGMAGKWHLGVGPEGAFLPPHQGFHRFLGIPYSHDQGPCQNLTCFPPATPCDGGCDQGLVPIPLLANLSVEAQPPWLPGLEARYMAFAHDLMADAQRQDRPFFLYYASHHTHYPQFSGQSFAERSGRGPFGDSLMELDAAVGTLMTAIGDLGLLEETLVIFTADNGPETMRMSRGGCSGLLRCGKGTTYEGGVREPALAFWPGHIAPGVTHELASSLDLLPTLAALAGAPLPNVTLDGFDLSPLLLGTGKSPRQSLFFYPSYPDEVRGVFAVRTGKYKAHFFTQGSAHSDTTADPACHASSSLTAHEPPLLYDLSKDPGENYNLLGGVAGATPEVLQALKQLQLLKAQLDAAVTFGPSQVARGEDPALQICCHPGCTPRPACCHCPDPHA
How it was run: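 SV40-transformed fibroblasts from an MLD patient (ASA-I179S) were treated with compound for 48 h at 37 C. They were then lysed with 0.5 mM pNCS substrate (final) for 14 h at room temperature and stopped with NaOH; signal read by fluorescence (Ex 525/Em 598 nm), with increase denoting enhanced activity.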

[11] = qHTS for compounds that reverse cellular toxicity of Amyloid beta (A-beta) peptide in yeast: LOPAC Validation Assay (AID 720559)
How it was run: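 Yeast expressing toxic A-beta grown with pinned compounds at 30 C for 48 hr. Growth measured as absorbance at 600 nm; data normalized to DMSO and to an equimolar FeCl3/clioquinol mixture as positive control.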

[12] = qHTS for Activators of Parkin Expression: LOPAC Validation Assay (NLuc Reporter) (AID 720572)
How it was run: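 Neuronal cells with a Parkin promoter-driven FLuc/NLuc coincidence reporter were treated 24 h at 37 C in 7-point dose response (LOPAC). NLuc luminescence read after FLuc; signals normalized to DMSO and positive control (100%).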

[13] = qHTS for Activators of Parkin Expression: LOPAC Validation Assay (FLuc Reporter) (AID 720573)
How it was run: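 Neuronal cell line stably expressing FLuc/NLuc coincidence reporter under the Parkin promoter, 1,500 cells/well, dosed 24 h after seeding in 7-point series for 24 h at 37 C. FLuc luminescence read; normalized to DMSO and positive control (100%).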

[14] = qHTS assay for small molecule agonists of the antioxidant response element (ARE) signaling pathway measured by Nrf2-dependant transcriptional activity (AID 720636; active = well fitted curve in the direction sought with a large enough effect in the repeat runs; an effect the other way counts as inactive or inconclusive)
How it was run: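 Quantitative HTS format in HepG2 cells stably expressing an ARE-luciferase reporter; 16 hr compound treatment at 37 C, luciferase signal detected with ONE-Glo.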

[15] = qHTS assay for small molecule agonists of the antioxidant response element (ARE) signaling pathway measured by Nrf2-dependant transcriptional activity - cell viability counter screen (AID 720653; active = well fitted curve in the direction sought with a large enough effect in the repeat runs; an effect the other way counts as inactive or inconclusive); details: ARE-bla HepG2 viability, CellTiter-Glo ATP luminescence, 16 h; max response: stronger effect = lower value
How it was run: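 ARE-bla HepG2 cells treated with compounds for 16 h at 37C; this counter screen measures viability as intracellular ATP by CellTiter-Glo luminescence after 30 min at room temperature.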

[16] = target: T1, Hexokinase-4 (Homo sapiens) + Glucokinase regulatory protein (Homo sapiens) (UniProt P35557+Q14397); test: qHTS assay for inhibitors of recombinant human GCK-GKRP interaction: Diaphorase-coupled assay (AID 743205)
T1 sequence (P35557 whole entry, looked up): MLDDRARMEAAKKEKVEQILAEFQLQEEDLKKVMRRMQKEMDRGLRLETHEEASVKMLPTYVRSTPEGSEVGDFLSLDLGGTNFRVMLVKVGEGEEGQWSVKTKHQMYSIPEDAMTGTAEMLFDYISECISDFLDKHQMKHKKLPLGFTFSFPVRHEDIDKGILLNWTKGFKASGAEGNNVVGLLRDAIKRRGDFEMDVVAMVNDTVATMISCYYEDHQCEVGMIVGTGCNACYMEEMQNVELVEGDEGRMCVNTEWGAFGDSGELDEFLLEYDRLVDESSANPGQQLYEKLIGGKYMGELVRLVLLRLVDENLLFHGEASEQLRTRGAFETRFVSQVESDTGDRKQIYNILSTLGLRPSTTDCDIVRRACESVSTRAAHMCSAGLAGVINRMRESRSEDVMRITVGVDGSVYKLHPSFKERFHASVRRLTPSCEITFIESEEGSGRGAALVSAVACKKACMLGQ
T1 sequence (Q14397 whole entry, looked up): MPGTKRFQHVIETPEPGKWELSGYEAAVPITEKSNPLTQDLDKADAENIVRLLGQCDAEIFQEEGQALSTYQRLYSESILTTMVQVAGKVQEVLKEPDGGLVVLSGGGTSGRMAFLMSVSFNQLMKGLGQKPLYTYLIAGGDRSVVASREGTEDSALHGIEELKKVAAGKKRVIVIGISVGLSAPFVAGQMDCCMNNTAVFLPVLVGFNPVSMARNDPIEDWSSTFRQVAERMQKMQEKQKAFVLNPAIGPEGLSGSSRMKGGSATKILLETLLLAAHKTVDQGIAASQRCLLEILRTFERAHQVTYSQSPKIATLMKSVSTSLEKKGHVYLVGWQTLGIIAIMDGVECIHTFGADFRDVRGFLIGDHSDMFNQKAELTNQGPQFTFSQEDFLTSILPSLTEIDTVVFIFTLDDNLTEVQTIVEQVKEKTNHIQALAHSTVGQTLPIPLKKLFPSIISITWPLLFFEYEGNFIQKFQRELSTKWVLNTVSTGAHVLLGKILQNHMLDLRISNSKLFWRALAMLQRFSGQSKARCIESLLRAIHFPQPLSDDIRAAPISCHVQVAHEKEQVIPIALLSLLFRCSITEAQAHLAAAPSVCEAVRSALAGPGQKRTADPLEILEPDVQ
How it was run: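 Compounds pre-incubated 20 min with substrate, then 10 nM GST-GCK with 10 nM FLAG-GKRP added. GCK activity coupled via G6PDH and diaphorase to resorufin (5 mM glucose, 0.4 mM ATP, 0.15 mM NADP+, pH 7.6), read kinetically over 30 minutes at Ex 525/Em 590 nm.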

[17] = target: T1, Hexokinase-4 (Homo sapiens) + Glucokinase regulatory protein (Homo sapiens); test: qHTS assay for inhibitors of recombinant human GCK-GKRP interaction: ADP-Glo assay (AID 743206)
How it was run: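 GST-GCK and FLAG-GKRP (15 nM each in the dispensed mix, with 2 uM S6P) react with 0.4 mM ATP and 5 mM glucose (final) in Hepes pH 7.6 for 60 min at room temperature. ADP is measured by ADP-Glo luminescence.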

[18] = target: T1, Hexokinase-4 (Homo sapiens) + Glucokinase regulatory protein (Homo sapiens); test: qHTS assay for inhibitors of recombinant human GCK-GKRP interaction: HTRF assay (AID 743207)
How it was run: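 HTRF binding of 5 nM GST-GCK and 5 nM FLAG-GKRP with 2 uM S6P in pH 7.1 Hepes buffer (MgCl2, KCl, DTT, Tween 20, BSA). Anti-FLAG XL665 and anti-GST donor added, 60 min at room temperature; 665/615 nm read, normalized to with- and without-GCK controls.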

[19] = qHTS assay for cell viability of HEK293 cells (AID 743288); details: ATP luminescence (CellTiter-Glo), 18 h; max response: stronger effect = lower value; note: nearly all actives have a fitted effect of over 50% in size; note: potency is the fitted concentration of half-maximal effect
How it was run: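 Parental HEK293 cells, 2,000 per well, preincubated at least 5 h at 37 C, then exposed to compounds in DMSO for 18 h at 37 C. Viability by CellTiter-Glo ATP luminescence after 30 min at room temperature.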

[20] = qHTS assay for cell viability of the p53RE-bla HCT-116 cell line (AID 743292); note: nearly all actives have a fitted effect of over 55% in size
How it was run: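 Viability of compound-treated p53RE-bla HCT-116 cells is taken from ATP-dependent luciferase luminescence. Treatment lasts 16 h at 37 C after a 5 h settling period; detection follows 30 min at room temperature.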

CNC(=O)c1ccc(N2C(=S)N(c3ccc(C#N)c(C(F)(F)F)c3)C(=O)C23CCC3)cc1F
outcome [1]: inactive
max response [2]: -1.03% (inactive)
remaining parasite growth % (stronger effect = lower value) [3]: 74.2%
activity, percent of control [4]: 76.1%
remaining proliferation (% of control), lower = more inhibition [5]: 43.8%
parasite growth, % of DMSO control [6]: 36.9%
parasite growth remaining, % of DMSO control (lower = more inhibition) [7]: 81.7%
parasite growth, % of control (lower = inhibition) [8]: 45.4%
growth, % of control [9]: 69.7%

NCC(O)c1ccc(O)cc1 (centres undefined)
Potency [10]: inactive
outcome [11]: inactive
outcome [12]: inactive
outcome [13]: inactive
Potency [14]: inactive
max response [15]: -9.13% (inactive)
outcome [16]: inactive
outcome [17]: inactive
outcome [18]: inactive
max response [2]: 3.16% (inactive) and 11.7% (inactive)
max response [19]: 1.63% (inactive)
Potency [20]: inactive

CC(=O)[C@H]1CC[C@H]2[C@@H]3CC[C@H]4C[C@H](O)CC[C@]4(C)[C@H]3C(=O)C[C@]12C
Potency [10]: inactive
outcome [11]: inactive
outcome [12]: inactive
outcome [13]: inactive
outcome [16]: inactive
outcome [17]: inactive
outcome [18]: inactive
max response [2]: -4.24% (inactive) and 9.55% (inactive)

CNC(=O)N1N=C(c2ccc(N)cc2)c2cc3c(cc2CC1C)OCO3 (centres undefined)
outcome [1]: inactive
max response [2]: -1.27% (inactive)
remaining parasite growth % (stronger effect = lower value) [3]: 46.2%
activity, percent of control [4]: 92.1%
remaining proliferation (% of control), lower = more inhibition [5]: 83.9%
parasite growth, % of DMSO control [6]: 269%
parasite growth remaining, % of DMSO control (lower = more inhibition) [7]: 107%
parasite growth, % of control (lower = inhibition) [8]: 67.9%
growth, % of control [9]: 248%

c1ccc2c(c1)OCC(C1=NCCN1)O2 (centres undefined)
Potency [10]: inactive
outcome [11]: inactive
outcome [12]: inactive
outcome [13]: inactive
outcome [16]: inactive
outcome [17]: inactive
outcome [18]: inactive
Potency [2]: 6.31 µM (active) and 3.55 µM (active)

CNCCC(Oc1ccc(C(F)(F)F)cc1)c1ccccc1 (centres undefined)
Potency [10]: inactive

Cn1c(CCCC(=O)O)nc2cc(N(CCCl)CCCl)ccc21
outcome [1]: inactive
max response [2]: -0.45% (inactive)
remaining parasite growth % (stronger effect = lower value) [3]: 92.7%
activity, percent of control [4]: 105%
parasite growth, % of DMSO control [6]: 97.1%
parasite growth remaining, % of DMSO control (lower = more inhibition) [7]: 81.5%
parasite growth, % of control (lower = inhibition) [8]: 85.2%
growth, % of control [9]: 104%

C[C@@H]1O[C@@H](O[C@H]2C[C@@H](O)[C@]3(CO)[C@H]4[C@H](O)C[C@]5(C)[C@@H](C6=CC(=O)OC6)CC[C@]5(O)[C@@H]4CC[C@]3(O)C2)[C@H](O)[C@H](O)[C@H]1O
Potency [10]: inactive
outcome [11]: inactive
outcome [12]: inactive
outcome [13]: inactive
Potency [14]: inactive
outcome [16]: inactive
outcome [17]: inactive
outcome [18]: inactive
max response [2]: -6.85% (inactive) and -3.14% (inactive) and -2.93% (inactive)
Potency [19]: 63.1 nM (active)
parasite growth, % of DMSO control [6]: 81.9%
parasite growth remaining, % of DMSO control (lower = more inhibition) [7]: 95.7%
parasite growth, % of control (lower = inhibition) [8]: 124%
growth, % of control [9]: 101%
